# Laboratory results published in PubChem BioAssay AID485297 (National Center for Advancing Translational Sciences (NCATS), 2010).
# The whole screen tested about 320,000 compounds, of which about 9,100 (2.8%) were called active. About 3% were inconclusive and are not listed. The call rests on the fitted dose curve; in most records, active means well fitted activation curve with a large enough effect; inconclusive means small, poorly fitted or top-dose-only effect; inactive means no such curve, though single readings can be large or run the other way. The list comes from a sample in which actives are over-represented; it also holds similar structures and randomly drawn compounds. Entries that show only a call come without a potency.
# Assay: qHTS Assay for Rab9 Promoter Activators; further: nearly all actives have a fitted effect of over 60% in size
# Conditions: Huh7 Rab9 promoter-luciferase reporter, luminescence, 24 h; series mostly up to 9.22 µM
# Summary of the method: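 Using Huh7 cells stably transfected with Rab9 promoter–luciferase, compounds were incubated 24 h at 37 °C, 5% CO2; luciferase luminescence was read 10 min after reagent addition.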
# Potency means the concentration at half of the fitted maximal effect.
Structure (SMILES),Potency,"activation, negative = inhibition"
COc1ccc(OCCCC(=O)Nc2cccc(S(=O)(=O)N3CCCCCC3)c2)cc1,inactive,–
O=C(Nc1ccc2oc(-c3ccc4ccccc4c3)nc2c1)c1cccs1,1.26 µM (active),–
O=C(Nc1ncccc1O)c1ccc(S(=O)(=O)N2CCCCCC2)cc1,inactive,–
COC(=O)Cn1cc(C(=O)c2cccs2)c2ccccc21,inactive,–
CCn1nnnc1SCC(=O)Nc1ccc(N(C)C)cc1,inactive,–
COc1ccc2nc(NC(=O)NC3CCCCC3)sc2c1,2 µM (active),–
Nn1c(SCC(=O)Nc2nccs2)nnc1-c1ccco1,inactive,–
O=C1C=C(c2cc(C(F)(F)F)cc(C(F)(F)F)c2)C[C@@H](c2ccc3c(c2)OCO3)C1,inactive,–
COc1ccc(C(=O)/C=C/Nc2ccccn2)cc1,0.1 µM (active),–
O=C(/C(=C/c1cccc(Cl)c1)c1nc2ccccc2[nH]1)c1ccccc1,inactive,–
COc1ccc(/C=N\NC(=O)c2sc(N)nc2C)cc1OC,inactive,–
O=C(c1cc(-c2ccc(O)cc2)on1)N1CCCc2ccccc21,inactive,–
CC(=O)NC1C(Oc2ccc(C)cc2)OC2COC(c3ccco3)OC2C1O (centres undefined),inactive,–
COc1ccc(C(=O)NC2=NCCS2)c(OC)c1,1.41 µM (active),–
O=C(Nc1cccnc1)c1noc2c1CCCCC2,1.58 µM (active),–
COc1ccc(-c2csc(Nc3ccccn3)n2)cc1,0.282 µM (active),–
COc1ccc(C(=O)Nc2ccc(F)cc2F)cc1,2.51 µM (active),–
CCc1nnc(NC(=O)c2cc(S(=O)(=O)N3CCCCC3)ccc2C)s1,inactive,–
Cc1cc(CN(C)C(=O)c2cc(COc3ccc(C)c(C)c3)on2)n[nH]1,2 µM (active),–
CN(C)CCN=c1cc(-c2ccccc2)oc2ccc(Cl)cc12,2.82 µM (active),–
Cc1cc(C(=O)COC(=O)CCCN2C(=O)c3ccccc3C2=O)c(C)n1C,inactive,–
C=C(C)CNc1cc(S(=O)(=O)N2CCOCC2)ccc1Oc1ccccc1,inactive,–

Structure (SMILES),Potency,"activation, negative = inhibition"
O=C(Nc1cc(C(F)(F)F)ccc1Cl)c1cc(C2CC2)on1,inactive,–
COCCNc1nnc(SCC(=O)NNC(=O)c2ccco2)s1,inactive,–
Cc1ccc(NC(=O)CN(C)C(=O)c2cccc(S(=O)(=O)N3CCCC3)c2)cc1,inactive,–
COc1cccc(C(=O)Nc2cc3c(cc2Br)OCCCO3)c1,2.82 µM (active),–
CCOc1ccc(C(=O)Nc2ccncc2)cc1,inactive,–
COc1ccc(-c2noc(CCCC(=O)NC3CCCC3)n2)cc1OC,inactive,–
Cc1ccc(NC(=O)c2c(NC(=O)CCC(=O)O)sc3c2CCCCC3)cc1,inactive,–
COc1ccc(C(=O)NCc2ccc(Cl)cc2)cc1S(=O)(=O)N1CCCC1,inactive,–
Nc1c(C(=O)NCc2ccccc2)sc2nc3c(cc12)C(=O)CCC3,inactive,–
COc1ccc(-c2cc(C(=O)N3CCN(c4ccc(F)cc4)CC3)no2)cc1,inactive,–
CCc1cccc(NC(=O)COC(=O)c2cc(=O)c3ccccc3o2)c1,inactive,–
Cc1cccc(NS(=O)(=O)c2cccc(C(=O)NNC(=O)c3ccccc3O)c2)c1,inactive,–
O=C(Nc1ccon1)c1nc[nH]c1C(=O)NCc1ccccc1,inactive,–
O=C(Cn1ncc(N2CCCC2)c(Br)c1=O)c1ccc(Cl)cc1,1.41 µM (active),–
CCOC(=O)N1CCN(C(=O)COC(=O)c2cccc(S(C)(=O)=O)c2)CC1,inactive,–
CCCCNC(=O)OCCSCCS(=O)(=O)c1ccc(Cl)cc1,inactive,–
COc1ccc(C(=O)NC2CCN(C(=S)NCCc3ccccc3)CC2)cc1,inactive,–
O=C(O)c1cccc(S(=O)(=O)N2CC=C(c3ccccc3)CC2)c1,inactive,–
Oc1ccc(CN2CCN(c3ncccn3)CC2)cc1,inactive,–
CC(=O)Nc1ccc(S(=O)(=O)Nc2nc(-c3ccc(C(C)(C)C)cc3)cs2)cc1,inactive,–
O=C(O)CCCCc1nc2ccccc2s1,inactive,–
O=C(CCc1ccccc1)Nc1ncc([N+](=O)[O-])s1,2.24 µM (active),–

Structure (SMILES),Potency,"activation, negative = inhibition"
CC(=O)Nc1ccc(SC[C@H](Cc2ccccc2)N2CC[C@@H](C)CCC2=O)cc1,inactive,–
C=CCc1c(C)nc2cc(-c3ccccc3)[nH]n2c1=O,1.41 µM (active),–
Cc1ccc(C(=O)OCC(=O)Nc2ccc(Cl)cn2)cc1S(=O)(=O)N1CCOCC1,inactive,–
COc1cc(OC)cc(C(=O)Nc2nnc(SCC(=O)NCC3CCCO3)s2)c1 (centres undefined),inactive,–
COC(=O)C1=C(C)NC(=S)NC1c1ccc(OCC(=O)N2CC(C)OC(C)C2)c(OC)c1 (centres undefined),inactive,–
CCN(CC)c1ccc(NC(=O)CN2C(=O)NC3(CCc4ccccc43)C2=O)cc1 (centres undefined),inactive,–
C=CCn1c(CCNC(=O)c2cccs2)n[nH]c1=S,inactive,–
COc1cc(C(=O)OCC(=O)NC23CC4CC(CC(C4)C2)C3)cc(OC)c1OC,inactive,–
CC(OC(=O)c1ccccc1NCCO)C(=O)Nc1ccnn1C(C)C (centres undefined),inactive,–
Fc1ccccc1/C=N/n1c(-c2cccnc2)n[nH]c1=S,inactive,–
CCCCN(C(=O)c1nn(C)c(=O)c2ccccc12)c1c(N)n(CCC)c(=O)[nH]c1=O,inactive,–
COCc1c(C(=O)OCC(=O)Nc2ccc(OC(F)F)cc2)oc2ccccc12,inactive,–
COc1cc(NC(=O)c2cccs2)ccc1NC(=O)c1ccccc1Cl,inactive,–
CC(=O)c1cc(C#N)c(SCC(=O)Nc2nccs2)nc1C,1.26 µM (active),–
CCOc1ccc(-n2c(SCC(N)=O)nnc2-c2ccco2)cc1,inactive,–
C=CCn1c(=NC(=O)c2cccs2)sc2cc(NC(C)=O)ccc21,3.98 µM (active),–
COCC1CCCN(Cc2nc(-c3ccc4c(c3)OCO4)no2)C1 (centres undefined),3.16 µM (active),–
CC(c1ccccn1)N(C)C(=O)c1ccc2nc(Cc3cccc(Cl)c3)oc2c1 (centres undefined),3.98 µM (active),–
O=C(COc1ccc(Cl)cc1)Nc1ccc2oc(=O)ccc2c1,inactive,–
COC(=O)c1ccc(-c2c(-c3ccccc3)ncc3cc(OC)c(OC)cc23)cc1,inactive,–
C/C(=N\NC(=O)c1ccccc1F)c1ccccn1,0.316 µM (active),–
COc1cc(OC)cc(C(=O)NCC(=O)OCc2csc(-c3ccccc3)n2)c1,inactive,–

Structure (SMILES),Potency,"activation, negative = inhibition"
Cc1ccc(-n2nc3ccc(NC(=O)/C=C/c4ccco4)cc3n2)cc1C,inactive,–
CC1(C)O[C@@H]2[C@H](O1)[C@@H](CO)O[C@H]2n1c(N2CCCCC2)nc2c(N)ncnc21,inactive,–
O=C(Nc1cccc(-n2cnnn2)c1)c1cccnc1,inactive,–
O=C(CSc1nnc(N2CCOCC2)n1-c1cccc(F)c1)N1CCN(c2ccccn2)CC1,inactive,–
Nc1ccc(-c2nnc(-c3ccccc3)o2)cc1,3.98 µM (active),–
Cc1ccc(F)cc1S(=O)(=O)Nc1cccc(C(=O)N2CCCC(C(N)=O)C2)c1 (centres undefined),inactive,–
COC(=O)c1cc(Oc2ccc(S(=O)(=O)N3CCOCC3)cc2[N+](=O)[O-])cc(C(=O)OC)c1,inactive,–
CCCOc1ccc(C(=O)NCCc2ccccc2)cc1,0.447 µM (active),–
N#C/C(=C1/CCCN1)c1ccccn1,inactive,–
CSCC[C@H](NC(=O)OC(C)(C)C)C(=O)N/N=C/c1cc2ccc(C)cc2nc1Cl,inactive,–
CCCN(C(=O)c1nc2nccc(C)n2n1)c1c(N)n(Cc2ccccc2)c(=O)[nH]c1=O,inactive,–
c1cnc(N2CCN(c3ccc4ccccc4n3)CC2)nc1,3.16 µM (active),–
Nc1c(N(Cc2ccco2)C(=O)c2cccc(F)c2)c(=O)[nH]c(=O)n1Cc1ccccc1,inactive,–
COc1cc(OC)cc(-c2nnc(N(C)C(=O)c3ccncc3)s2)c1,inactive,–
CC1CCN(C(NC(=O)c2ccco2)C(=O)c2ccccc2)CC1 (centres undefined),inactive,–
CCOC(=O)c1cc(C(C)C)sc1NC(=O)COC(=O)c1nccnc1N,inactive,–
N#Cc1ccc(OCc2nnc(-c3ccc([N+](=O)[O-])cc3)o2)cc1,inactive,–
O=C(NC1CC1)c1ccc2c(c1)NC(=O)c1ccccc1S2,inactive,–
Cc1ccc(C(=O)COc2cccc(NC(=O)c3ccco3)c2)cc1,inactive,–
COc1ccccc1C(=O)NCCC(=O)NC1=NCCS1,inactive,–
CC(C)(C)c1ccc(S(=O)(=O)N2CCN(C(=O)c3ccc4c(c3)C(=O)N(Cc3ccncc3)C4=O)CC2)cc1,inactive,–
CC(C(=O)N(C)CC(=O)Nc1ccccc1C(F)(F)F)N1C(=O)c2ccccc2C1=O (centres undefined),inactive,–

Structure (SMILES),Potency,"activation, negative = inhibition"
O=C(NC1=NCCS1)c1ccc(Cl)s1,3.98 µM (active),–
Cc1ccccc1-c1cc(C(=O)NCc2cccs2)n(CC2CC(c3cccnc3)=NO2)n1 (centres undefined),inactive,–
COc1ccc(C(=O)N2CCN(c3ncccn3)CC2)cc1S(=O)(=O)N1CCOCC1,inactive,–
CC1(C)CC(=O)C=C(c2ccc3ncccc3c2)C1,inactive,–
Cc1ccc2c(c1)c1ncnc(N3CCc4ccccc4C3)c1n2C,inactive,–
Cc1c(NS(=O)(=O)c2cc(C(=O)NCCc3ccc(F)cc3)cc(Cl)c2Cl)c(=O)n(-c2ccccc2)n1C,inactive,–
CCCn1nc(C(=O)NNC(=O)CCOc2ccccc2OCC)c2ccccc2c1=O,inactive,–
O=C(CN1CCCCC1)NC(=O)Nc1ccccc1F,inactive,–
O=C(CSc1nc2[nH]c(=O)[nH]c(=O)c2s1)Nc1cccc(F)c1,inactive,–
c1ccc(-n2ncc3c(N4CCCC4)ncnc32)cc1,0.501 µM (active),–
CN(C)c1cc2c(Nc3ccc4c(cnn4Cc4ccccc4)c3)ncnc2cn1,–,-30.6% [at 46.1 µM] (inactive)
Cc1ccc(S(=O)(=O)N2CC(O)C[C@H]2C(=O)OCC(=O)Nc2ccc(N3CCOCC3)cc2)cc1C (some centres undefined),inactive,–
Cc1cccc(NC(=O)CN2CCN(CC(=O)NCC3(N4CCCCC4)CCCCC3)CC2)c1C,inactive,–
O=C(CNS(=O)(=O)c1ccc2ccccc2c1)Nc1ccc(F)c(F)c1F,inactive,–
CC(=O)Nc1cccc(-c2nc3ccccc3s2)c1C,inactive,–
O=C(/C=C/c1ccccc1[N+](=O)[O-])OCC(=O)N1CCCC1,inactive,–
CC(=O)Nc1ccc(NC(=O)COC(=O)c2ccccc2C(=O)c2ccccc2)cc1,inactive,–
CN(C(=O)Cn1nnc(-c2ccc(F)cc2)n1)C1CCS(=O)(=O)C1 (centres undefined),inactive,–
Nc1cc(N)nc(SCC(=O)Nc2cccc(S(=O)(=O)N3CCCCC3)c2)n1,inactive,–
C/C(CC(=O)Nc1ccc(N(C)C)cc1)=N\NC(=O)c1ccccc1F,inactive,–
NNC(=O)c1ccc(Cl)cc1Cl,inactive,–
